{"source": "PubChem BioAssay", "note": "The source made the active and inactive calls. The rule behind the calls is not given here."}
{"assay": "inhibitors of hydroxyurea-induced Chk1 phosphorylation, primary screen, imaging, HeLa, phospho-Chk1 antibody, percent positive cells (AID 1186)", "conditions": "hydroxyurea-induced phospho-Chk1 immunofluorescence imaging, higher = more signal"}
{"smiles": "O=C1O[C@@H](c2ccccc2)[C@@H](c2ccccc2)N2[C@@H](c3ccc(O)cc3)[C@]3(C(=O)Nc4ccc(C#CCCO)cc43)[C@@H](C(=O)Nc3nc4ccccc4s3)[C@H]12", "z-score": "0.151 (inactive)"}
{"smiles": "C=CCOC(=O)[C@@H]1[C@H]2C(=O)O[C@H](c3ccccc3)[C@H](c3ccccc3)N2[C@H](c2ccc(OCCOC(=O)[C@H]3C[C@H]4C(=O)N[C@@H](CCCCN(C)C)C(=O)N4[C@H]3c3cccc(OCCO)c3)cc2)[C@@]12C(=O)Nc1ccc(I)cc12", "z-score": "-0.426 (inactive)"}
{"smiles": "Cc1c(NC(=O)/C(C#N)=C/C=C/c2ccc(N(C)C)cc2)c(=O)n(-c2ccccc2)n1C", "z-score": "0.348 (inactive)"}
{"smiles": "O=C1C2C=CC(C(O)c3cc(C(F)(F)F)cc(C(F)(F)F)c3)N(Nc3ccc([N+](=O)[O-])cc3)C2C(=O)N1c1ccccc1", "note": "(stereo not given)", "z-score": "-0.198 (inactive)"}
{"smiles": "O=C1NC(=O)C2C1C=CC(C(O)c1cc(C(F)(F)F)cc(C(F)(F)F)c1)N2Nc1ccc(Cl)cc1Cl", "note": "(stereo not given)", "z-score": "1.15 (inactive)"}
{"smiles": "CO[C@H]1O[C@H](CO)[C@@H](OC(=O)Nc2ccccc2-c2ccccc2)[C@H](OC(=O)Nc2ccc3c(c2)OCO3)[C@@H]1OC(=O)Nc1ccc2c(c1)OCO2", "z-score": "-0.0753 (inactive)"}
{"smiles": "Cc1ccc(F)cc1S(=O)(=O)N[C@@H]1CCN(Cc2ccc(Oc3ccccc3)cc2)C1", "z-score": "0.659 (inactive)"}
{"smiles": "CCOC(=O)C1=CC[C@@H](c2ccccc2)N(S(=O)(=O)c2ccc(C)cc2)C1", "z-score": "0.107 (inactive)"}
{"smiles": "Cc1ccc(S[C@]2(C(=O)NCC(F)(F)F)CC(=O)N(Cc3ccccc3)[C@@H]2c2ccc(CO)cc2)cc1", "z-score": "-0.336 (inactive)"}
{"smiles": "CC(C)CNC(=O)[C@@H]1c2ccccc2C(=O)N(Cc2cc(F)cc(C(F)(F)F)c2)[C@H]1c1ccc(CO)cc1", "z-score": "-0.478 (inactive)"}
{"smiles": "CCN(CC)c1ccc(N2CC=CC34O[C@@H]5/C=C\\CCC(C)OC(=O)C5[C@H]3C(=O)N(CCO)[C@@H]4C2=O)cc1", "note": "(stereo not given in full)", "z-score": "0.695 (inactive)"}
{"smiles": "COc1ccccc1CN1C(=O)c2ccccc2[C@@H](C(=O)NC(C)C)[C@@H]1c1ccc(CO)cc1", "z-score": "0.19 (inactive)"}
{"smiles": "[N-]=[N+]=NCc1ccccc1[C@H]1OC(c2ccc(OCCCO)cc2)=N[C@@]1(CCS(=O)(=O)c1ccccc1)C(N)=O", "z-score": "0.163 (inactive)"}
{"smiles": "C=CCOC(=O)[C@@H]1[C@H]2C(=O)O[C@H](c3ccccc3)[C@H](c3ccccc3)N2[C@H](c2ccc(OCCOC(=O)[C@H]3C[C@H]4C(=O)N[C@@H](CCCC[N+](C)(C)C)C(=O)N4[C@H]3c3ccc(O)cc3)cc2)[C@@]12C(=O)Nc1ccc(I)cc12", "z-score": "-0.655 (inactive)"}
{"smiles": "C=C(CCCC)/C(=C/C[C@@H](OC(C)=O)c1ccc(CO)o1)c1cc(C(=O)OC)ccc1OC", "z-score": "0.19 (inactive)"}
{"smiles": "CC(C)C(O)C1C=CC2C(=O)N(C)C(=O)C2N1N(c1ccccc1)c1ccccc1", "note": "(stereo not given)", "z-score": "0.307 (inactive)"}
{"smiles": "C=CCNC(=O)[C@@H]1[C@H]2C(=O)O[C@H](c3ccccc3)[C@H](c3ccccc3)N2[C@H](c2ccc(OCCO)cc2)[C@@]12C(=O)N(C(=O)OCCOC)c1ccc(C#CC3=CCCCC3)cc12", "z-score": "0.201 (inactive)"}
{"smiles": "COCCOC(=O)N1C(=O)[C@@]2(c3cc(C#Cc4ccc(OC)cc4)ccc31)[C@H](C(=O)N1CCCCCCC1)[C@H]1C(=O)O[C@H](c3ccccc3)[C@H](c3ccccc3)N1[C@@H]2c1ccc(O)cc1", "z-score": "-0.29 (inactive)"}
{"smiles": "COC(=O)Cn1c(C(=O)N2CCCC2)cc2c1C[C@H]1CN(C(=O)c3ccccc3)[C@@](Cc3ccc(F)cc3)(C(=O)OC)[C@@H]21", "z-score": "-1.49 (inactive)"}
{"smiles": "NCCCCCNC(=O)[C@@H]1C[C@@H]2C(=O)N[C@@H](CCCCN)C(=O)N2[C@@H]1c1cccc(OCCO)c1", "z-score": "0.0424 (inactive)"}
{"smiles": "Cc1ccc(S[C@]2(C(=O)NC(C)C)CC(=O)N(Cc3ccccc3C(F)(F)F)[C@@H]2c2ccc(CO)cc2I)cc1", "z-score": "0.0101 (inactive)"}
{"smiles": "COCCOC(=O)N1C(=O)[C@@]2(c3cc(C#CC4(O)CCCCCC4)ccc31)[C@H](C(N)=O)[C@H]1C(=O)O[C@H](c3ccccc3)[C@H](c3ccccc3)N1[C@@H]2c1ccccc1OCCO", "z-score": "0.276 (inactive)"}
{"smiles": "C=CC[C@H](OC(=O)Nc1ccc(OC)cc1)c1ccc(O)c2ccccc12", "z-score": "0.936 (inactive)"}
{"smiles": "COCC(=C=CC[C@H](O)c1cccc(OCCO)c1)C[C@H](O)c1ccccn1", "z-score": "-0.028 (inactive)"}
{"smiles": "C=CC[C@@]1(C(=O)N2CCCCC2)N=C(c2ccc(OCCCO)cc2)O[C@@H]1c1ccccc1", "z-score": "-0.377 (inactive)"}
{"smiles": "COCCCNC(=O)[C@@H]1c2ccccc2C(=O)N(Cc2ccccc2C(F)(F)F)[C@H]1c1ccc(CO)cc1", "z-score": "-0.477 (inactive)"}
{"smiles": "COc1ccc([Si](C)(C)[C@H]2[C@H](CCO)O[C@@]3(C(=O)N(Cc4cccc(N5CCCCC5=O)c4)c4ccccc43)[C@@H]2C)cc1", "z-score": "-1.36 (inactive)"}
{"smiles": "O=C1C[C@@](C(=O)NCC(F)(F)F)(c2ccc([N+](=O)[O-])cc2)[C@@H](c2ccc(CO)cc2)N1C1CCCCC1", "z-score": "-0.0554 (inactive)"}
{"smiles": "COC(=O)[C@@]1(Cc2ccc(OC)cc2)[C@H]2c3cc(C(=O)N(C)C)n(CCc4c[nH]c5ccc(O)cc45)c3C[C@H]2CN1C(=O)c1ccccc1", "z-score": "0.453 (inactive)"}
{"smiles": "CC(C)c1ccc(NN2C(C(O)c3ccco3)C=CC3C(=O)N(c4ccccc4)C(=O)C32)cc1", "note": "(stereo not given)", "z-score": "-0.881 (inactive)"}
{"smiles": "COC(=O)[C@@]1(Cc2ccc(OC)cc2)[C@H]2c3cc(C(=O)N(C)C)n(Cc4nc5ccccc5[nH]4)c3C[C@H]2CN1C(=O)c1ccccc1", "z-score": "0.399 (inactive)"}
{"smiles": "CN1C(=O)[C@@]2(CCS(=O)(=O)c3ccccc3)N=C(c3ccc(OCCCO)cc3)O[C@H]2c2ccccc21", "z-score": "-0.262 (inactive)"}
{"smiles": "O=C1O[C@@H](c2ccccc2)[C@@H](c2ccccc2)N2[C@@H](c3ccc(O)cc3)[C@]3(C(=O)Nc4ccccc43)[C@@H](C(=O)Nc3nc4ccccc4s3)[C@H]12", "z-score": "-0.193 (inactive)"}
{"smiles": "CC(C)NC(=O)[C@@]1(C)c2ccccc2C(=O)N(C(C)C)[C@H]1c1ccc(CO)cc1", "z-score": "0.244 (inactive)"}
{"smiles": "COC(=O)[C@@]1(Cc2ccccc2)[C@H]2c3cc(C(=O)N4CCCC4)[nH]c3C[C@H]2CN1C(=O)c1ccccc1", "z-score": "1.1 (inactive)"}
